# Reference: PubChem BioAssay AID1745850 (National Center for Advancing Translational Sciences (NCATS), 2022)
# Among all 2,100 compounds or so, about 260 (12%) were called active. Another 58% or so got no clear call; they are omitted. The call rests on the fitted dose curve; in most records, active means well fitted cell-killing curve with a large enough effect; inconclusive means small, poorly fitted or top-dose-only effect, or effect the other way; inactive means flat fitted curve, though single readings scatter. The list shows a part of the results. A call without a number means that no potency is given here.
# Experiment: Viability Counterscreen for Confirmatory qHTS for Inhibitors of ATXN expression; further: nearly all actives have a fitted effect of over 50% in size
# Conditions: HEK-293 ATXN2-luc cells viability, CellTiter-Fluor, 24 h
# Outline: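 Cells with an ATXN2-luciferase reporter were dosed in a dilution series for 24 h at 37 degrees C. Viability was read first with Gly-Phe-AFC at 25 uM final (fluorescence, ex 405/em 540), then SteadyGlo luminescence. Medium-only wells defined 100% inhibition.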
# Potency means the concentration at half of the fitted maximal effect.
row,Structure (SMILES),Potency
1,CCN(CC)C(=O)C1=C(C)N(CCC2=CCCCC2)C(=O)C(CC(=O)NC(c2ccccc2)c2ccccc2)C1 (stereo not given),inactive
2,CC(=O)c1ccc(N2CCN(CC(O)COC(c3ccccc3)c3ccccc3)CC2)cc1 (stereo not given),inactive
3,COc1ccc(C)cc1Nc1nc(C)nc2sc(C)cc12,inactive
4,CC1=CC(C)(C)N2C(=O)C3(SCC(=O)N3c3ccc(F)cc3)c3cc(C)cc1c32 (stereo not given),inactive
5,CC1CCN(Cc2c(C(=O)N/N=C/c3cc(Br)ccc3O)nnn2-c2nonc2N)CC1,inactive
6,Cc1cc(OCC(=O)NC(C)c2ccccc2)ccc1[N+](=O)[O-] (stereo not given),inactive
7,Cc1ccc(NC(=O)CNC(=O)c2cccc(Cl)c2)nc1,inactive
8,CCCCCc1ccc(OCCC[n+]2ccccc2)c(CCCCC)c1,20 µM (active)
9,CC(C)CC(N)c1csc(Nc2ccc(C(=O)N(C)Cc3ccccc3)cn2)n1 (stereo not given),14.1 µM (active)
10,CCOC(=O)[C@H]1[C@H]2COc3ccc(OC)cc3[C@@H]2N2C(=O)c3cc(OC)c(OC)cc3NC(=O)[C@@]12C,inactive
11,Cc1ccc(CN2CC(C(=O)Nc3ncc(C)s3)CC2=O)cc1 (stereo not given),inactive
12,CCc1cc(C)cc(OCCNC(=O)c2cncc(Br)c2)c1,inactive
13,COc1ccc(N(CC(=O)N2CCN(c3ccc(Cl)cc3)CC2)S(=O)(=O)c2c(C)n[nH]c2C)cc1,inactive
14,CCN(CCCn1c(=S)[nH]c2ccc(N3CCOCC3)cc2c1=O)c1ccccc1,inactive
15,Cc1ccc(-c2ccc(/C=N/c3ncn[nH]3)o2)cc1Cl,inactive
16,O=C(NNC(=O)c1csc(-c2cnccc2C(F)(F)F)n1)c1ccc(C(F)(F)F)cc1,inactive
17,Cc1ccc(S(=O)(=O)c2nc(S(C)(=O)=O)sc2N2CCCCC2C)cc1 (stereo not given),inactive
18,Cn1c2c(c(=O)n(C)c1=O)C(C(F)(F)F)(C(F)(F)F)N=C(CCC1CCCCC1)N2,20 µM (active)
19,CC(C)CCNC(=O)COc1cccc2c1OC(C)(C)C2,inactive
20,CCC(C)n1cnc2c(c1=O)c1nc3ccccc3nc1n2-c1ccc2c(c1)OCCO2 (stereo not given),inactive
21,Cc1nc(SCc2ccc(C(=O)O)cc2)nc2c1CCCC2,inactive
22,Cc1cc(=O)oc2c1c(C)nn2-c1cccc(Cl)c1,inactive
23,Cc1ccc(C(=O)NC(C)CCc2ccccc2)cc1S(=O)(=O)N1CCOCC1 (stereo not given),inactive
24,O=C(Nc1c(Cl)cccc1Cl)Oc1cccc2cccnc12,inactive

row,Structure (SMILES),Potency
1,CN1CCN(c2cc(-c3cc(O)c4ncccc4c3)ccn2)CC1,31.6 µM (active)
2,Cc1cc(N/N=C/c2ccccc2[N+](=O)[O-])nc(-n2nc(C)cc2C)n1,12.6 µM (active)
3,CCN(CC)c1ccc(C(=O)N/N=C/c2ccccc2OC(F)F)cc1,inactive
4,COc1cc(OC)cc(-c2cc3nc(C)c(CCC(=O)O)c(C)n3n2)c1,inactive
5,Cc1cc(C)cc(NC(=O)CCC(=O)Nc2cc(C)on2)c1,inactive
6,Nn1cnnc1N/N=C/c1cc(Br)cc(Br)c1O,inactive
7,CCc1ccc(NC(=O)C2CCN(S(=O)(=O)c3ccc4c(c3)CC(C)N4C(C)=O)CC2)cc1 (stereo not given),inactive
8,O=C(NNc1ccnc2cc(Cl)ccc12)C1CCCCC1,inactive
9,Cc1ccc(C(=O)N(C)CC(=O)Nc2ccc(Cl)c(C(F)(F)F)c2)cc1S(=O)(=O)N1CCCCC1,25.1 µM (active)
10,Cc1ccc(NC(=O)c2cnc(N3CCN(c4ccccn4)CC3)c3ccccc23)c(Br)c1,14.1 µM (active)
11,OC(CNCCc1ccccc1)COc1ccc(OCC(O)CNCCc2ccccc2)cc1 (stereo not given),22.4 µM (active)
12,COc1ccc(Br)cc1C(=O)Nc1ccccc1N1CCN(C(=O)c2ccccc2)CC1,inactive
13,COc1cc(/C=C2\SC(=O)N(CC(=O)Nc3ccccc3F)C2=O)cc(Cl)c1O,inactive
14,CC(/C=C/c1ccc2c(c1)OCO2)=N\NC(=O)c1cccc([N+](=O)[O-])c1,inactive
15,Cc1cc(Oc2ccc(Cl)cc2)nc(-c2ccccn2)n1,inactive
16,CCCCn1c(SCC(=O)Nc2cc(NC(=O)c3ccco3)ccc2C)nc2ccccc2c1=O,inactive
17,COC(=O)C1=C(C)N(Cc2ccccc2)C(=NCCc2cccnc2)N[C@H]1c1ccc(Br)cc1,22.4 µM (active)
18,COc1ccc2nc(NC(=O)C3CCN(S(=O)(=O)c4cccs4)CC3)sc2c1,inactive
19,Cn1c(CO)c(-c2ccccc2)c2cc([N+](=O)[O-])ccc21,inactive
20,Cc1ccc(NC(=O)COc2ccc(/C=C3/SC(=Nc4ccccc4)N(Cc4cccnc4)C3=O)cc2)cc1,20 µM (active)
21,Nc1ccc(OC(=O)Nc2ccc(O)cc2)cc1,inactive
22,CCOc1cc(/C=C2\SC(=N)N(c3nccs3)C2=O)ccc1OCCN1CCOCC1,25.1 µM (active)
23,CCOC(=O)c1c(NC(=O)COC(=O)CNC(=O)c2ccco2)sc(C)c1C,inactive
24,CCn1c(-c2ccc(C)cc2)nn(CC(=O)NCCc2ccccc2)c1=S,inactive

row,Structure (SMILES),Potency
1,O=C(N/N=C/c1cc(Br)cc(Br)c1O)c1cccc(N2CCCC2=O)c1,inactive
2,Cc1ccc2nc(NC(=O)CSCC(=O)OCC(=O)c3ccc(Br)cc3)sc2c1,inactive
3,COc1cc(C#Cc2c(-c3cncn3C)n(C)c3ccc(-c4ccc(CN5CCOCC5)cc4)cc23)cc(OC)c1,inactive
4,O=c1c2c(nc3c(-c4ccc(Cl)cc4)c[nH]n13)CCC2,inactive
5,N#C/C(=C\C=C\c1ccccc1[N+](=O)[O-])C(=O)NC1CCCCC1,20 µM (active)
6,O=C(CC1Sc2ccccc2NC1=O)NNc1cccc(Cl)c1Cl (stereo not given),inactive
7,COc1cccc(/C=N/n2c(N)c(S(=O)(=O)c3cccs3)c3nc4ccccc4nc32)c1OC,22.4 µM (active)
8,COc1cc(NC(=O)c2cc(-c3ccccc3)nc3c2cnn3C(C)C)cc(OC)c1OC,inactive
9,COc1ccc(Nc2nc(N3CCCC3)c3ccccc3n2)cc1,35.5 µM (active)
10,Cc1cc(=O)[nH]c(N=N/C(=N/Nc2ccccc2C)c2ccccc2)n1,12.6 µM (active)
11,COc1cccc(OC)c1C(=O)OCC(=O)NC(=O)NCc1ccccc1,inactive
12,CCOC(=O)/C=C/C(=O)Nc1ccc(Oc2ccccc2)cc1,inactive
13,Cc1cccc(OCCCC(=O)Nc2nc3ccccc3[nH]2)c1,inactive
14,O=C(Nc1cnn(C23CC4CC(CC(C4)C2)C3)c1)c1cnn2c(C(F)(F)F)cc(-c3ccco3)nc12,35.5 µM (active)
15,O=C(CN1C(=O)c2ccccc2S1(=O)=O)c1ccc(O)c(O)c1,inactive
16,Fc1ccc2[nH]c3c(NCc4ccccc4)ncnc3c2c1,inactive
17,Cc1ccc(/C=C2/SC(=S)N(CCCC(=O)Nc3ccc(O)cc3)C2=O)cc1,28.2 µM (active)
18,N=c1n(CCN2CCCCC2)c2ccccc2n1CC(O)c1ccc(Cl)c(Cl)c1 (stereo not given),25.1 µM (active)
19,O=C1C=C(NCCc2cc(Br)c(O)c(Br)c2)C(=O)c2ncccc21,10 µM (active)
20,CCOC(=O)C1CCN(C(=O)c2c(C)oc3c2C(=O)c2ccccc2C3=O)CC1,25.1 µM (active)
21,CC(C)(C)c1ccc(Oc2ccc(N)cn2)cc1,inactive
22,COc1ccc(CC(N)c2csc(Nc3ccc(C(=O)c4ccccc4)cc3)n2)cc1 (stereo not given),inactive
23,CCCCCCc1cc2cc(C(=O)Nc3ccccc3)c(=O)oc2cc1O,inactive
24,COc1ccc(CNC(=O)CSc2nc(-c3ccccc3)cc(-c3cccs3)c2C#N)cc1,inactive

row,Structure (SMILES),Potency
1,Cc1cc(C)n(CCC(=O)N/N=C/c2ccc(O)cc2O)n1,inactive
2,CCc1cc2c(=O)c(-c3cnn(-c4ccccc4)c3)coc2c(CN2CCOCC2)c1O,inactive
3,COc1ccc(Nc2oc(COc3ccccc3OC)nc2C#N)cc1,inactive
4,COC(=O)c1ccc(C(=O)Nc2cc(Cl)ccc2Cl)cc1NC(=O)c1ccc(N(C)C)cc1,inactive
5,CC(=O)c1cccc(-c2ccnc3c2CC(C(=O)Nc2ccc(F)c(Cl)c2)O3)c1 (stereo not given),inactive
6,COc1ccc(N(C)S(=O)(=O)c2ccc(Cl)c(C(=O)NCCc3ccc(Cl)cc3)c2)cc1,inactive
7,CCN(CC)c1nc(-c2ccccn2)nc(-c2ccccc2)c1C#N,8.91 µM (active)
8,CN(Cc1ccccc1)C(=O)c1ccc(Nc2nc(C(N)Cc3ccccc3)cs2)nc1 (stereo not given),14.1 µM (active)
9,CCOC(=O)c1c(SCCN2CCCC2)n(-c2ccccc2)c(=S)n(-c2ccccc2)c1=O,2.51 µM (active)
10,Cc1cc(C)cc(NC(=O)CSc2nc3[nH]ncc3c(=O)[nH]2)c1,inactive
11,CS(=O)(=O)N(CC(O)CON=C1c2ccccc2-c2ccccc21)c1ccc(F)cc1 (stereo not given),inactive
12,CCCCC(=O)N(C)c1c(CC)nc2c(OCc3ccc(Cl)cc3Cl)cccn12,inactive
13,COc1ccc(CCCNC(=O)C2Cc3c(-c4cccc(NC(C)=O)c4)ccnc3O2)cc1 (stereo not given),inactive
14,C/[N+]([O-])=C\c1cccc(OCCN2CCN(c3ncc(C(F)(F)F)cc3Cl)CC2)c1,inactive
15,O=[N+]([O-])c1ccc(O)c(/C=N\N=C2c3ccccc3-c3ccccc32)c1,12.6 µM (active)
16,COc1cccc(-c2nc(N3CCN(C)CC3)c3ccccc3n2)c1O,inactive
17,O=[N+]([O-])c1c(Nc2ccccn2)cc(Cl)c2nonc12,11.2 µM (active)
18,Cc1cc(Cl)ccc1-c1cc2nc(NCCCN(C)C)n(C)c(=O)c2s1,inactive
19,Cc1ccccc1SCC(=O)N1CCN(c2ccc(C(F)(F)F)cn2)CC1,inactive
20,COc1ccc(C(=O)/C=C/c2ccc(OC3CSC3)cc2)cc1OC,inactive
21,COc1cc(Br)cc(/C=N/NC(=O)Cc2ccccc2)c1O,inactive
22,CCOC(=O)N(C)c1c(CC)nc2c(OCc3ccccc3OC)cccn12,inactive
23,Cc1csc2ncnc(NC3CCN(Cc4ccccc4)CC3)c12,inactive
